High-throughput results (PubChem BioAssay)
aSyn 5UTR act – Activators via SNCA 5'UTR binding, MLPCN; activity score, % (tested at 7.5 µM), hits read low; alpha-synuclein 5'UTR reporter, activators screen; hit rate 7.1% among 300,000; AID 1814, 2009; in the data active = activity score below about -60%
An asterisk follows results filed as active. A selection follows.

For Cc1cccc(Nc2nc(N)nc(CSc3nccn3C)n2)c1 the results were aSyn 5UTR act -99.5*.
For CCOc1ccc(C(=O)Nc2ccc(N3CCN(C)CC3)cc2)cc1Br the results were aSyn 5UTR act -75.3*.
`CC(C)CCNC(=S)Nc1ccc([N+](=O)[O-])cc1` gave aSyn 5UTR act -63.1*.
CCCOC(=O)c1ccc(NC(=O)/C=C/c2cccs2)cc1 was read as aSyn 5UTR act -209.0*.
Nn1c(SCC(=O)Nc2ccc(F)cc2F)nnc1C1CCCCC1 was read as aSyn 5UTR act -64.0*.
`CC(/C=N/NC(=O)c1nnn(-c2nonc2N)c1C(C)C)=C\c1ccccc1` gave aSyn 5UTR act -81.4*.
`COc1cccc(/C=N/NC(=O)C(=O)Nc2ccccc2OC(F)(F)C(F)F)c1O` gave aSyn 5UTR act 71.5.
For COc1ccc(N2CCN(c3nccs3)CC2)cc1 the results were aSyn 5UTR act -153.7*.
Screening Cc1ccc(C(=O)Nc2cccc(C(F)(F)F)c2)cc1NC(=O)c1nccnc1N returned aSyn 5UTR act 78.5.
`Cc1cccc(NC(=S)NNC(=O)c2sccc2C)c1` gave aSyn 5UTR act -134.2*.
`CC1CCCN(S(=O)(=O)c2ccc(C(=O)Nc3nnc(-c4ccccc4Cl)o3)cc2)C1` (configuration not stated) gave aSyn 5UTR act 77.9.
For CCOc1ccc2oc(C(=O)Nc3ccc4c(c3)OCO4)c(C)c2c1 the results were aSyn 5UTR act -176.2*.
S=C(c1ccc(-c2ccc(Cl)c(Cl)c2)o1)N1CCOCC1 was read as aSyn 5UTR act -155.2*.
For O=C(NC(Nc1ncc(S(=O)(=O)c2ccc([N+](=O)[O-])cc2)s1)(C(F)(F)F)C(F)(F)F)c1ccc(Cl)cc1 the results were aSyn 5UTR act 72.8.
`O=C1OCCC1Sc1nnc(-c2ccc(Cl)cc2Cl)o1` (configuration not stated) gave aSyn 5UTR act 89.5.
Screening COc1ccc(N=C(N)SCc2ccccn2)cc1 returned aSyn 5UTR act -79.3*.
For O=C(CNC(=O)c1ccccc1F)c1ccccc1 the results were aSyn 5UTR act -93.3*.
Screening CCCCOC(=O)Nc1ccc(C(N)=O)cc1 returned aSyn 5UTR act -94.1*.
Screening Cn1nccc1C(=O)N/N=C/c1ccccc1[N+](=O)[O-] returned aSyn 5UTR act -89.2*.
COc1ccc(-c2nnc(NC(=O)c3ccc(S(=O)(=O)N4CCCc5ccccc54)cc3)o2)cc1 was read as aSyn 5UTR act 69.0.
`O=C(COc1ccccc1N1C(=O)c2ccccc2C1=O)c1ccc(Cl)cc1` gave aSyn 5UTR act -86.9*.
For Cc1ccc(OCC(=O)Nc2ccccc2C(N)=O)cc1 the results were aSyn 5UTR act -97.9*.
Screening Cc1ccc(NC(=O)C(=O)Nc2ccccn2)cc1 returned aSyn 5UTR act 71.0.
For COc1ccc2cc3c(N)c(C(=O)N4CCCC4)sc3nc2c1 the results were aSyn 5UTR act -189.3*.
CN(C)c1ccc(NC(=O)CCCc2ccccc2)cc1 was read as aSyn 5UTR act -119.6*.
For Cc1cc(C(=O)OCc2nc3ccccc3s2)c(C)o1 the results were aSyn 5UTR act -125.9*.
`Cc1ccccc1C(=O)Nc1nnc(SC(C)C)s1` gave aSyn 5UTR act -96.6*.
For NC(=O)C1CC(=O)N(c2ccc(OCc3ccc(Cl)cc3)cc2)C1 (configuration not stated) the results were aSyn 5UTR act -146.0*.
CCOC(=O)N1CCN(C(=O)c2ccc(C#CC3(O)CCCCC3)cc2)CC1 was read as aSyn 5UTR act -63.8*.
`O=C(Nc1ccc(C(F)(F)F)cc1)c1ccccc1Br` gave aSyn 5UTR act -81.7*.
Screening COc1ccccc1C(=O)Nc1ccc2c(c1)CN(C(=O)CSC)CC2 returned aSyn 5UTR act -109.4*.
Screening COc1ccc(C(=O)Cc2nnc(C)s2)cc1 returned aSyn 5UTR act -98.6*.
`O=S(=O)(Nc1ccc(-c2nc3cccnc3s2)cc1)c1ccccc1F` gave aSyn 5UTR act -84.0*.
O=C(Nc1cccc(N2CCCC2)c1)c1cccs1 was read as aSyn 5UTR act -66.0*.
Screening CCN(CC)c1ccc(NC(=S)Nc2ccc(F)cc2)cc1 returned aSyn 5UTR act -91.2*.
For CCCSc1nnc(NC(=O)Nc2ccccc2OC)s1 the results were aSyn 5UTR act -143.6*.
CCOc1ccc(-c2cc(C(=O)NCCCn3ccnc3)c3cc(Br)ccc3n2)cc1 was read as aSyn 5UTR act 60.3.
`OCCn1c(-c2ccc3c(c2)OCO3)csc1=Nc1ccccc1` gave aSyn 5UTR act -97.1*.
Screening CCCCCN1CC(O)=C(c2nc3ccccc3[nH]2)C1=N returned aSyn 5UTR act -116.5*.
Screening CN1C(=O)C2(Oc3ccccc3C3CC(c4ccccc4)=NN32)c2ccccc21 (configuration not stated) returned aSyn 5UTR act -163.7*.
O=C(CCN1C(=O)/C(=C/c2ccccc2Cl)SC1=S)N1CCOCC1 was read as aSyn 5UTR act -73.2*.
O=c1c2cc(-c3ccccc3)sc2nc2n1N=C(c1ccccc1)CS2 was read as aSyn 5UTR act -142.1*.
Screening N#C/C(=C\c1ccc(O)cc1)c1nc2ccccc2o1 returned aSyn 5UTR act -119.6*.
Screening C=CS(=O)(=O)c1ccc(Oc2ccc(S(=O)(=O)C=C)cc2)cc1 returned aSyn 5UTR act -108.2*.
For COc1cc2c(cc1NC(=O)c1cccnc1)oc1ccccc12 the results were aSyn 5UTR act -154.8*.
Cc1cc(C(=O)CSc2n[nH]c(N)n2)c(C)n1-c1ccccc1 was read as aSyn 5UTR act -111.0*.
`CC(=O)Nc1ccc(/C=C/c2nc(-c3ccccc3O)n[nH]2)cc1` gave aSyn 5UTR act -202.2*.
`c1ccc(Nc2nc3ccccc3o2)cc1` gave aSyn 5UTR act -188.7*.
Screening CNC(=S)N/N=C/c1ccc(C(C)C)cc1 returned aSyn 5UTR act -160.8*.
Screening OCC#CCSc1nnc(-c2ccc(Br)cc2)o1 returned aSyn 5UTR act -86.8*.
COc1ccc(Oc2c(C)oc3cc(OC(=O)N4CCOCC4)ccc3c2=O)cc1 was read as aSyn 5UTR act 56.2.
Cc1ccc(-c2cc3c(N=O)c4ccccc4c-3n[nH]2)cc1 was read as aSyn 5UTR act 91.7.
For N#Cc1ccsc1NC(=O)COC(=O)c1ccc(NC(N)=O)cc1 the results were aSyn 5UTR act -78.0*.
`O=C(CSc1nccn1-c1ccccc1)Nc1ccc2c(c1)OCO2` gave aSyn 5UTR act -69.4*.
Screening Cc1oc(=O)c(NC(=O)c2ccccc2)cc1C(=O)c1ccccc1 returned aSyn 5UTR act -205.3*.
For Cc1cccnc1NC(=O)NC(=O)c1ccc(C(C)(C)C)s1 the results were aSyn 5UTR act -169.5*.
`Cc1ccc(-n2nc3ccc(NC(=O)c4cccc([N+](=O)[O-])c4C)cc3n2)cc1` gave aSyn 5UTR act -66.3*.
CCCCn1cnc2c(cnn2-c2ccc(F)cc2)c1=O was read as aSyn 5UTR act -123.4*.
Screening CC(=O)Oc1ccccc1-c1nc(/C=C/c2ccccc2)no1 returned aSyn 5UTR act -162.0*.
For CCCc1ccc2oc(C(=O)N3CCC(O)CC3)c(C)c2c1 the results were aSyn 5UTR act -89.2*.
For O=C(/C=C/Nc1ccc([N+](=O)[O-])cc1)c1ccc(Br)cc1 the results were aSyn 5UTR act -74.5*.
Screening O=C(NCc1cccs1)c1noc2c1CCCCC2 returned aSyn 5UTR act -143.8*.
Cc1cnn(C(=S)NCCc2ccccc2)c1 was read as aSyn 5UTR act -136.0*.
Screening Cc1ccc(NC(=O)c2nsc(Cl)c2Cl)cc1 returned aSyn 5UTR act -112.7*.
